The source of these data is PubChem BioAssay (NCATS).

Records with an inconclusive call do not appear. Where a call stands in place of a potency, no number is given. The source made the active and inactive calls. Unless noted, the call rests on the fitted dose curve; in most records, active means well fitted curve in the direction sought with a large enough effect; inconclusive means small, poorly fitted or top-dose-only effect, or another doubt; inactive means no such curve, though single readings can be large; an effect the other way counts as inactive or inconclusive.

Experiment [1] deals with Ubiquitin carboxyl-terminal hydrolase 1 (Homo sapiens) (UniProt O94782). Description: Inhibitors of USP1/UAF1: Pilot qHTS (AID 504865). Further: nearly all actives have a fitted effect of over 35% in size. Further: potency means the concentration at half of the fitted maximal effect. The note with it: purified USP1/UAF1, Ub-rhodamine cleavage fluorescence; series mostly up to 114 µM. The method, boiled down: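 1nM USP1/UAF1 + cpd, 15 min RT; start w/ Ub-Rho 150nM final; kinetic FL 480/540 nm, 6 reads q60 s. Buffer 50mM HEPES pH 7.8, 0.5mM EDTA, 1mM TCEP, 0.01% Tween-20, 0.1 mg/ml BSA.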
Sequence of Ubiquitin carboxyl-terminal hydrolase 1 (Homo sapiens) (O94782 whole entry, looked up): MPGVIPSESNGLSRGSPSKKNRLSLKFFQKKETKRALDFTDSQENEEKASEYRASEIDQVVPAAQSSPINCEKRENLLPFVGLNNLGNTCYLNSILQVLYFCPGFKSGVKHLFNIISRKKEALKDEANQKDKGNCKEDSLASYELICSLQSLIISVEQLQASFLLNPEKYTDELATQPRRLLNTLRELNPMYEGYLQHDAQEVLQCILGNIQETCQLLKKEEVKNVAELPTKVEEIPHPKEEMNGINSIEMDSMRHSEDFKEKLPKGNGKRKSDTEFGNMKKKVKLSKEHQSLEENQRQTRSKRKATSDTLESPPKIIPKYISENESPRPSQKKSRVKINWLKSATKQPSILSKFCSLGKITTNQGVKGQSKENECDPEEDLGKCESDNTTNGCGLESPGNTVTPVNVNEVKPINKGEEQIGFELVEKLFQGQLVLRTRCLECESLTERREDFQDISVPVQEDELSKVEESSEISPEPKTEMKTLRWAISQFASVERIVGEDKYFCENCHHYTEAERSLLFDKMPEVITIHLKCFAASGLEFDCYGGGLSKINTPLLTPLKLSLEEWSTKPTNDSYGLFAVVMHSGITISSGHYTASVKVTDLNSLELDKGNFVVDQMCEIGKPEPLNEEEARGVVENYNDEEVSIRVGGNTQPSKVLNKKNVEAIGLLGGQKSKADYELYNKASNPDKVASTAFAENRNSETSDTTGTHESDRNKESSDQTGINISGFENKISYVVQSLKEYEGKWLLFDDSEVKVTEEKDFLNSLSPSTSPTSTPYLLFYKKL

In experiment [2] the target is DNA dC->dU-editing enzyme APOBEC-3G (Homo sapiens) (UniProt Q9HC16). Description: qHTS for inhibitors of Vif-A3G interactions: Validation (AID 588379). As to conditions: Vif-A3G protein interaction assay; series mostly up to 46.1 µM. A digest of the protocol: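 HeLa cells stably expressing Vif and A3G-eYFP, 700 cells/well, incubated overnight at 37 deg C, then exposed to compound overnight at 37 deg C. Inhibition of Vif-mediated degradation read as increased yellow fluorescence (Ex 488/Em 500-530) by laser-scanning cytometry.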
Sequence of DNA dC->dU-editing enzyme APOBEC-3G (Homo sapiens) (Q9HC16 whole entry, looked up): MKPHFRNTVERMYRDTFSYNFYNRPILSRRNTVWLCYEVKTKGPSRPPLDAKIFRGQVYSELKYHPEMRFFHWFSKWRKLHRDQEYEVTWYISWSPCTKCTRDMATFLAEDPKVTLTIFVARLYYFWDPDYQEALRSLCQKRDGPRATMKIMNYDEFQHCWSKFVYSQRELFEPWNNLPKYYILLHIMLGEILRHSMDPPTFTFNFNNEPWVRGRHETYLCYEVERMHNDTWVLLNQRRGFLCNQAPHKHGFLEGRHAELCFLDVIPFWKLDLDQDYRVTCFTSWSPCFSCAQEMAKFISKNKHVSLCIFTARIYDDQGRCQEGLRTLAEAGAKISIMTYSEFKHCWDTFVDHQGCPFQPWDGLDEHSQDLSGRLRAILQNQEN

Experiment [3] can be described thus: qHTS for Inhibitors of Cell Surface uPA Generation: Validation Assay (AID 493164). As to conditions: mouse cells, plasminogen activation; series mostly up to 38.3 µM. The method, boiled down: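 RAW 264.7 cells (4000/well) were plated overnight, then exposed for 18 h at 37 C, 5% CO2 to compounds in a 7-point 1:5 titration (2.45 nM–38.3 uM final). Intracellular ATP was read by ATP-Lite luminescence.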

Experiment [4] deals with Peptidyl-prolyl cis-trans isomerase NIMA-interacting 1 (Homo sapiens) (UniProt Q13526). Description: qHTS Validation Assay to Find Inhibitors of Pin1 (AID 504536; active means well fitted inhibition curve with a large enough effect in the polarisation, with a control signal flat, not every such curve was filed as active; the % refers to the polarisation). As to conditions: Pin1 fluorescence polarization peptide binding assay; series mostly up to 57.5 µM. A digest of the protocol: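 Fluorescence polarization competition: compounds (titration) displace HiFluor-488-labeled Pin1-1b peptide from Pin1 (0.3 uM final) in pH 7.5 HEPES buffer with DTT, 10 min at room temperature; %Activity normalized to no-enzyme wells, curves fitted.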
Sequence of Peptidyl-prolyl cis-trans isomerase NIMA-interacting 1 (Homo sapiens) (Q13526 whole entry, looked up): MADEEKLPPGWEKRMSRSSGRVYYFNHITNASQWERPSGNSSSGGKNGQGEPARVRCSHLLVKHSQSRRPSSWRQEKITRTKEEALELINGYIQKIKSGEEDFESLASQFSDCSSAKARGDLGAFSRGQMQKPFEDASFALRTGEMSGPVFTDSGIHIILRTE

Experiment [5] has as its target Phosphoglycerate kinase, glycosomal (Trypanosoma brucei brucei) (UniProt P07378). Briefly: qHTS Validation Assay to Find Inhibitors of Phosphoglycerate Kinase (AID 504547). As to conditions: enzymatic PGK inhibition, coupled luminescence read-out; series mostly up to 57.5 µM. The method, boiled down: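 Inhibition of the enzyme is judged by a Kinase-Glo Plus luminescent signal following a one-hour incubation at room temperature. Because 1,3-BPG is unstable, it is made in situ by GAPDH at 100nM final; no-PGK wells define the baseline.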

Experiment [6] addresses phosphoglycerate mutase (Leishmania major) (UniProt Q4Q090). Description: qHTS Validation Assay to Find Inhibitors of Phosphoglycerate Mutase (AID 504548).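 Further: end-point luminescence from Kinase-GloPlus after the PGAM reaction.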 The note with it: biochemical enzyme activity; series mostly up to 57.5 µM. The method, boiled down: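 Inhibition of L. major PGAM was assessed by Kinase-GloPlus luminescence following a 45-minute room-temperature reaction with enzyme at 1.25nM final.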

A short description of experiment [7]: qHTS for Inhibitors of ATXN expression: Validation (AID 588378). Further: nearly all actives have a fitted effect of over 75% in size. Further: potency means the concentration at half of the fitted maximal effect. As to conditions: cell-based ATXN2 expression reporter assay, luminescence; series mostly up to 57.1 µM. The method, boiled down:
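Cells: HEK293-ATXN2-FFLuc, phenol-red free DMEM, 2 h attachment. Compound pin-transfer, 24 h, 37 degrees C, 5% CO2. CellTiter-Fluor 30 min, Ex405/Em525; Bright-Glo 5 min, luminescence 2 s exposure.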

Experiment [8] has as its target Voltage-gated inwardly rectifying potassium channel KCNH2 (Homo sapiens) (UniProt Q12809). Description: qHTS Assay for Small Molecule Inhibitors of the Human hERG Channel Activity (AID 588834).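 Further: lower thallium flux fluorescence means stronger hERG block; nearly all actives have a fitted effect of over 50% in size.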 Further: potency means the concentration at half of the fitted maximal effect. As to conditions: U2OS BacMam hERG, FluxOR thallium flux fluorescence; series mostly up to 46.1 µM. The method, boiled down:
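Concentration-response qHTS measuring drop in thallium-sensitive dye signal. U2OS cells carrying BacMam hERG; compound exposure ~10 min, then stimulation buffer and 2 min read at 1 sec intervals.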

The nature of experiment [9]: qHTS for Inhibitors of ATXN expression: Validation of Cytotoxic Assay (AID 588349). As to conditions: cytotoxicity counter-screen for ATXN expression inhibitors, cell viability; series mostly up to 57.1 µM. The method, boiled down:
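Read-out: ATP-based luminescence (CellTiter Glo) reflecting viability of HEK293 cells after 72 hr incubation at 37 degrees C with a concentration series of each compound.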

In experiment [10] the target is Galactokinase (Homo sapiens) (UniProt P51570). Briefly: qHTS Validation Assay for Inhibitors of Human Galactokinase (GALK) (AID 493189). The note with it: purified human GALK enzyme activity, qHTS 7-point titration; series mostly up to 57.5 µM. The method, boiled down: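 Luminescence from leftover ATP (Kinase-Glo Plus, 10 min) served as read-out after a 1 h room-temperature reaction of 5 nM GALK, 100 uM galactose and 35 uM ATP at pH8.0.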
Sequence of Galactokinase (Homo sapiens) (P51570 whole entry, looked up): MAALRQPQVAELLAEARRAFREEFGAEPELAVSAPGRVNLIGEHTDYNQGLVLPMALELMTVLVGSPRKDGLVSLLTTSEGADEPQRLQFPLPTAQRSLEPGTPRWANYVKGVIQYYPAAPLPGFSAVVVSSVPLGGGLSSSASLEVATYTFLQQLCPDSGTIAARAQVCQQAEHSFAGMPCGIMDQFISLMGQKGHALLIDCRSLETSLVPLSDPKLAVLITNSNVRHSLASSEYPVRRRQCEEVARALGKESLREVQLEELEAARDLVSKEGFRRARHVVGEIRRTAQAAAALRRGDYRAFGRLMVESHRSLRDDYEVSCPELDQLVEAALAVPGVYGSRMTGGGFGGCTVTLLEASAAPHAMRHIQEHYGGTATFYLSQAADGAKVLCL

Experiment [11] in a line: Validation screen for small molecules that induce DNA re-replication in SW480 colon adenocarcinoma cells (AID 504364). The note with it: DNA re-replication phenotype (high-content imaging); series mostly up to 46.1 µM. A digest of the protocol:
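250 cells/well; compound pinned in; 48 hr, 37 C, 5% CO2; Hoechst added, 40 min; nuclear fluorescence imaged, 405 ex / 500-530 em; re-replication scored as increase in high-intensity nuclei.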

Sequence of Voltage-gated inwardly rectifying potassium channel KCNH2 (Homo sapiens) (Q12809 whole entry, looked up): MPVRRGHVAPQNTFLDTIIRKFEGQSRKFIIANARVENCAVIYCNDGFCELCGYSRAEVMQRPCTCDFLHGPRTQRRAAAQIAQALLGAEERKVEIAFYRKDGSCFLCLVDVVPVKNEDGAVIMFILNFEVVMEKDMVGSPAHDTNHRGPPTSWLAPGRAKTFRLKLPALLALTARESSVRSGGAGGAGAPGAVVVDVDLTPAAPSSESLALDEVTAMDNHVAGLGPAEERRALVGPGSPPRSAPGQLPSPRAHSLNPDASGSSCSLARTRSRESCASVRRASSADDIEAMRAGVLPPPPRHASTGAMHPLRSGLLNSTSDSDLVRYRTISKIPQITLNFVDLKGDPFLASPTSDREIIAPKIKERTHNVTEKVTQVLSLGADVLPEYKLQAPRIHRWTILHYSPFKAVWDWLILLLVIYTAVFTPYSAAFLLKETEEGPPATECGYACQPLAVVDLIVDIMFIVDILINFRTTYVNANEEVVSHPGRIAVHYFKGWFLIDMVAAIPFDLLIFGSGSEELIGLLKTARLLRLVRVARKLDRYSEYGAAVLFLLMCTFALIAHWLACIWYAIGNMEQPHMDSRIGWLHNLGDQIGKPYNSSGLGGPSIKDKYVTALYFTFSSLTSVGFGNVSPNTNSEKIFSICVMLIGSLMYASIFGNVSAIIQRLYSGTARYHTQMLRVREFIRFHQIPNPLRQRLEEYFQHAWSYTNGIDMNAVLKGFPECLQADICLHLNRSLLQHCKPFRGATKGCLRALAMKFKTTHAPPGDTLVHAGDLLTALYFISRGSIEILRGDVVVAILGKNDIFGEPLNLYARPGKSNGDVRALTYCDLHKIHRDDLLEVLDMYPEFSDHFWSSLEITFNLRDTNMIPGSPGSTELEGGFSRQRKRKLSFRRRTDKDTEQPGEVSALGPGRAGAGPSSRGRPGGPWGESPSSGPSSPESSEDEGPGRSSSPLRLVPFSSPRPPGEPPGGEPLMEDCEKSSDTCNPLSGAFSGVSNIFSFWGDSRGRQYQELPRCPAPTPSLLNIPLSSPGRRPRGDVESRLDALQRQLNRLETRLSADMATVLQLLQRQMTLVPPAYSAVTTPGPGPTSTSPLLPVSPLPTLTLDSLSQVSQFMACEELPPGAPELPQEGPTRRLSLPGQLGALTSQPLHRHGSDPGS
Sequence of Phosphoglycerate kinase, glycosomal (Trypanosoma brucei brucei) (P07378 whole entry, looked up): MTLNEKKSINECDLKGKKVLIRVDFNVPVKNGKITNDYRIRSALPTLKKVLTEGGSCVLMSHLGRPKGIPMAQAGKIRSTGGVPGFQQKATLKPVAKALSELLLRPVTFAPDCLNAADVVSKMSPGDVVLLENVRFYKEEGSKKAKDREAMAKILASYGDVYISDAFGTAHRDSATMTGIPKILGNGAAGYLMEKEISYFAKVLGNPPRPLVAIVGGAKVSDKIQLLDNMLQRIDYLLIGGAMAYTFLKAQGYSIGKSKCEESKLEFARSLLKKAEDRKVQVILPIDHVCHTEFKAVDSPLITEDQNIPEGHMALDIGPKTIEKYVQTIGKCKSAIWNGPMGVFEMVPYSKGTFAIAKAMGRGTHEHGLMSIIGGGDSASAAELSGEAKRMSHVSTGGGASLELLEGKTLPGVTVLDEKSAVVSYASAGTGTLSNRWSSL
Sequence of phosphoglycerate mutase (Leishmania major) (Q4Q090 1-553): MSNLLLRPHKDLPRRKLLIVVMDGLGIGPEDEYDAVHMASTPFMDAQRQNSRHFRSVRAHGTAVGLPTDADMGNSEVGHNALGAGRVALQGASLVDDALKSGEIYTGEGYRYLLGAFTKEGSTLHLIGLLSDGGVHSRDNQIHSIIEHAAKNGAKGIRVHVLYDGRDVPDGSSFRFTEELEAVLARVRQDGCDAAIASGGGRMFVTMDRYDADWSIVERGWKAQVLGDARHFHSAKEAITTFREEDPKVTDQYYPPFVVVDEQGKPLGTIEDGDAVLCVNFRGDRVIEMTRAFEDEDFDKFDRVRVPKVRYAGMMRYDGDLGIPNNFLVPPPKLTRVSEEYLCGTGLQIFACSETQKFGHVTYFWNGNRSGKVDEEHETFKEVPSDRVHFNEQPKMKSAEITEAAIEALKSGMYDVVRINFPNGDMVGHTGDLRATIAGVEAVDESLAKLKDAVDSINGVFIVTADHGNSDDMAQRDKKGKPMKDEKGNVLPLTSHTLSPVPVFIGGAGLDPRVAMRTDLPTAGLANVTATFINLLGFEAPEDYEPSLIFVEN

As to `CC1C(=O)OC2C(O)C34C5CC(C(C)(C)C)C36C(OC(=O)C6O)OC4(C(=O)O5)C12O` (stereo unspecified), the Potency result in experiment [1] is “inactive”. Moreover, the result in experiment [2] was inactive.

Regarding `C=CCc1cccc(C=NNC(=O)CN2CCN(Cc3ccccc3)CC2)c1O`, the call in [3], in [4], in experiment [5] and in [6] was inactive. In [7], the Potency was 3.55 µM (active).

For `Cc1cc(NC(=O)Nc2ccc(N(C)C)cc2)c2cc(F)cc(F)c2n1`, in experiment [1], the Potency entry is “inactive”. Further, the call in experiment [2] was inactive.

`N#CC(c1ccc(Cl)cc1)c1c(Cl)cc(-n2ncc(=O)[nH]c2=O)cc1Cl` (stereo unspecified): the Potency in [1] is 79.4 µM (active). Moreover, the Potency entry in experiment [8] is “inactive”.

For the compound `COc1nccc(-c2c(-c3ccc(F)cc3)ncn2C2CCC(O)CC2)n1` (stereo unspecified), the Potency entry in [1] was “inactive”. Moreover, the call in experiment [2] was inactive.

On to `O=c1cc(-c2ccc(O)c(O)c2)oc2cc(O)cc(O)c12`, for which, in [2], the outcome was inactive.

For `NS(=O)(=O)c1cc(Cl)c(Cl)c(S(N)(=O)=O)c1`, the Potency entry in [1] and in experiment [8] was “inactive” in each case.

With `CN(C)CCN(Cc1ccc(Cl)cc1)c1ccccn1`, the Potency entry in experiment [1] is “inactive”.

Consider `Clc1ccc(COC(Cn2ccnc2)c2ccc(Cl)cc2Cl)c(Cl)c1` (stereo unspecified), for which the Potency in experiment [8] was 4.47 µM (active).

In the case of `C[C@H]1O[C@@H](n2cc(F)c(=O)[nH]c2=O)[C@H](O)[C@H]1O`, the compound was called inactive in experiment [3], in [4], in [5], in experiment [6] and in experiment [9]. The Potency entry in experiment [1] and in experiment [7] was “inactive” throughout.

Turning to `O=C1C(CCC(O)c2ccc(F)cc2)C(c2ccc(O)cc2)N1c1ccc(F)cc1` (stereo unspecified), the Potency result in experiment [1] is “inactive”.

For `CC1(C)OC2CC3C4CC(F)C5=CC(=O)C=CC5(C)C4C(O)CC3(C)[C@]2(C(=O)CO)O1` (stereo partly specified), the Potency entry in [1] was “inactive”.

As for `N#Cc1c(N(CC(=O)O)CC(=O)O)sc(C(=O)O)c1CC(=O)O`, the Potency entry in [1] and in [8] was “inactive” each time.

As to `CN1CC(=O)N2C(Cc3c([nH]c4ccccc34)[C@H]2c2ccc3c(c2)OCO3)C1=O` (stereo partly specified), the Potency result in experiment [1] and in [8] was “inactive” throughout.

Turning to `CCNC(=O)[C@H]1O[C@@H](n2cnc3c(N)nc(NCCc4ccc(CCC(=O)O)cc4)nc32)[C@H](O)[C@H]1O`, the outcome in experiment [10] and in experiment [11] was inactive. Moreover, the Potency result in experiment [8] was “inactive”.

`CS(=O)(=O)c1ccc(C2=C(c3ccccc3)C(=O)OC2)cc1`: the Potency entry in experiment [1] and in experiment [8] was “inactive” in each case.
